Measurements reported in PubChem BioAssay AID1159580 (chemical genetic matrix, 2015).
Where “and” joins values, the source holds several entries; their conditions need not be identical. Equal values may be shown once. In all, about 5,500 compounds went through this assay and about 2,000 (36%) were called active. Inconclusive results (about 18%) are left out. No stated cut-off is given here; in the data, active means normalized growth mostly below about 0.91 (no sharp cut-off); inconclusive means no clear call, values can overlap the other calls; inactive means mostly above about 0.92. Some of the results follow.

Assay: chemical genetic growth profiling, strain panel (AID 1159580);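 further: tested at 20 µM; growth read once vehicle control cultures reached saturation at 30 °C; 1 = growth at the plate median or of vehicle wells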
Details: S. cerevisiae deletion strains, growth OD

Measured: normalized growth

CC1CCC2(OC1)OC1CC3C4CCC5C[C@@H](O)CCC5(C)C4=CCC3(C)C1[C@@H]2C (stereo partly drawn)
inactive: locus YAL021C, strain ccr4, stronger effect = lower value 1 | locus YAL026C, strain drs2, stronger effect = lower value 0.999 | locus YAL030W, strain snc1, stronger effect = lower value 1.02 | locus YBL061C, strain skt5, stronger effect = lower value 1.01 | locus YBR009C, strain hhf1, stronger effect = lower value 1.01 | locus YBR021W, strain FUR4, stronger effect = lower value 1.13 | locus YBR023C, strain chs3, stronger effect = lower value 1.01 | locus YBR171W, strain sec66, stronger effect = lower value 0.995 | locus YBR229C, strain ROT2, stronger effect = lower value 0.991 | locus YBR231C, strain swc5, stronger effect = lower value 0.997 | locus YBR279W, strain paf1, stronger effect = lower value 1 | locus YCL011C, strain gbp2, stronger effect = lower value 0.991 | locus YCL016C, strain dcc1, stronger effect = lower value 1 | locus YCL029C, strain bik1, stronger effect = lower value 0.972 | locus YCL069W, strain vba3, stronger effect = lower value 0.994 | locus YCR088W, strain abp1, stronger effect = lower value 1.01 | locus YDL005C, strain med2, stronger effect = lower value 1.02 | locus YDL035C, strain GPR1, stronger effect = lower value 1.01 | locus YDL040C, strain nat1, stronger effect = lower value 0.994 | locus YDL074C, strain BRE1, stronger effect = lower value 1.01 | locus YDL101C, strain DUN1, stronger effect = lower value 0.985 | locus YDL185W, strain tfp1, stronger effect = lower value 0.948 | locus YDL192W, strain arf1, stronger effect = lower value 0.985 | locus YDR001C, strain nth1, stronger effect = lower value 0.997 | locus YDR069C, strain doa4, stronger effect = lower value 1.01 | locus YDR101C, strain arx1, stronger effect = lower value 1.01 | locus YDR137W, strain rgp1, stronger effect = lower value 1.04 | locus YDR159W, strain sac3, stronger effect = lower value 1.01 | locus YDR162C, strain NBP2, stronger effect = lower value 1.01 | locus YDR195W, strain ref2 0.931 | locus YDR297W, strain sur2, stronger effect = lower value 0.998 | locus YDR318W, strain mcm21, stronger effect = lower value 0.979 | locus YDR334W, strain swr1, stronger effect = lower value 1.01 | locus YDR335W, strain msn5, stronger effect = lower value 1 | locus YDR388W, stronger effect = lower value 0.966 | locus YDR392W, strain spt3, stronger effect = lower value 0.994 | locus YDR502C, strain sam2, stronger effect = lower value 0.974 | locus YEL003W, strain gim4, stronger effect = lower value 1 | locus YEL037C, strain rad23, stronger effect = lower value 1 | locus YEL061C, strain CIN8 (second series), stronger effect = lower value 0.993 | locus YEL061C, strain CIN8, stronger effect = lower value 0.996 | locus YER015W, strain faa2, stronger effect = lower value 1 | locus YER016W, strain bim1, stronger effect = lower value 1 | locus YER110C, stronger effect = lower value 0.959 | locus YER111C, strain swi4, stronger effect = lower value 0.994 | locus YER155C, strain BEM2 (second series), stronger effect = lower value 0.994 | locus YER155C, strain BEM2, stronger effect = lower value 1.01 | locus YER167W, strain BCK2, stronger effect = lower value 1.01 | locus YFR010W, strain ubp6, stronger effect = lower value 1 | locus YGL078C, strain dbp3, stronger effect = lower value 0.948 | locus YGL086W, strain mad1, stronger effect = lower value 0.998 | locus YGL167C, strain pmr1, stronger effect = lower value 1.01 | locus YGL173C, strain kem1, stronger effect = lower value 1.01 | locus YGL227W, strain vid30, stronger effect = lower value 0.986 | locus YGL240W, strain doc1, stronger effect = lower value 1.01 | locus YGL248W, strain PDE1, stronger effect = lower value 0.999 | locus YGL253W, strain hxk2, stronger effect = lower value 0.99 | locus YGR135W, strain pre9, stronger effect = lower value 0.958 | locus YGR252W, strain gcn5, stronger effect = lower value 1.01 | locus YHR013C, strain ard1, stronger effect = lower value 0.998 | locus YHR027C, strain rpn1, stronger effect = lower value 0.989 | locus YHR030C, strain SLT2, stronger effect = lower value 0.972 and 1.02 | locus YHR079C, strain IRE1 (second series), stronger effect = lower value 0.983 | locus YHR079C, strain IRE1, stronger effect = lower value 1.01 | locus YHR094C, strain hxt1, stronger effect = lower value 0.973 | locus YHR129C, strain ARP1, stronger effect = lower value 0.998 | locus YHR142W, strain chs7, stronger effect = lower value 0.995 | locus YHR200W, strain rpn10, stronger effect = lower value 0.986 | locus YIL066C, strain RNR3, stronger effect = lower value 1 | locus YIL073C, strain SPO22, stronger effect = lower value 0.937 | locus YIL125W, strain kgd1, stronger effect = lower value 0.982 | locus YIR030C, strain dcg1, stronger effect = lower value 0.991 | locus YJL092W, strain hpr5, stronger effect = lower value 0.993 | locus YJL095W, strain BCK1 (second series), stronger effect = lower value 1.02 | locus YJL095W, strain BCK1, stronger effect = lower value 0.982 and 1.02 | locus YJL115W, strain asf1, stronger effect = lower value 0.986 | locus YJL129C, strain trk1, stronger effect = lower value 1.01 | locus YJL134W, strain LCB3, stronger effect = lower value 0.987 | locus YJL154C, strain vps35, stronger effect = lower value 1 | locus YJL164C, strain tpk1, stronger effect = lower value 1.01 | locus YJL166W, strain qcr8, stronger effect = lower value 1 | locus YJL168C, strain set2, stronger effect = lower value 0.984 | locus YJL187C, strain SWE1 (second series), stronger effect = lower value 0.986 | locus YJL187C, strain SWE1, stronger effect = lower value 1.01 | locus YJR043C, strain POL32, stronger effect = lower value 1.02 | locus YJR066W, strain TOR1, stronger effect = lower value 0.945 | locus YKL009W, strain mrt4, stronger effect = lower value 0.988 | locus YKL068W, stronger effect = lower value 0.97 | locus YKL085W, strain MDH1 (second series), stronger effect = lower value 0.978 | locus YKL085W, strain MDH1, stronger effect = lower value 0.978 | locus YKL160W, strain elf1, stronger effect = lower value 0.992 | locus YKL190W, strain CNB1, stronger effect = lower value 0.992 | locus YKR001C, strain vps1, stronger effect = lower value 0.983 | locus YKR026C, strain gcn3, stronger effect = lower value 1 | locus YKR091W, strain srl3, stronger effect = lower value 1.01 | locus YLL001W, strain dnm1, stronger effect = lower value 1.01 | locus YLL026W, stronger effect = lower value 0.992 | locus YLL041C, strain sdh2, stronger effect = lower value 0.992 | locus YLR027C, strain aat2, stronger effect = lower value 0.985 | locus YLR039C, strain RIC1, stronger effect = lower value 1.01 | locus YLR058C, strain SHM2, stronger effect = lower value 0.973 | locus YLR102C, strain apc9, stronger effect = lower value 0.974 | locus YLR113W, strain HOG1, stronger effect = lower value 0.992 | locus YLR221C, strain rsa3, stronger effect = lower value 1 | locus YLR258W, strain gsy2, stronger effect = lower value 0.994 | locus YLR262C, strain YPT6 (second series), stronger effect = lower value 1.1 | locus YLR262C, strain YPT6, stronger effect = lower value 1.04 | locus YLR268W, strain sec22, stronger effect = lower value 0.999 | locus YLR320W, strain mms22, stronger effect = lower value 1 | locus YLR330W, strain CHS5, stronger effect = lower value 0.993 | locus YLR342W, strain FKS1 (second series), stronger effect = lower value 1.05 | locus YLR342W, strain FKS1, stronger effect = lower value 1.05 | locus YLR357W, strain rsc2, stronger effect = lower value 1 | locus YLR370C, strain arc18, stronger effect = lower value 1.02 | locus YLR371W, strain rom2, stronger effect = lower value 0.978 | locus YLR384C, strain iki3, stronger effect = lower value 1.01 | locus YLR418C, strain cdc73, stronger effect = lower value 0.977 | locus YML016C, strain PPZ1, stronger effect = lower value 1.01 | locus YML032C, strain rad52, stronger effect = lower value 0.964 | locus YML120C, strain ndi1, stronger effect = lower value 0.99 | locus YML124C, strain tub3, stronger effect = lower value 0.98 | locus YMR058W, strain fet3, stronger effect = lower value 0.983 | locus YMR078C, strain ctf18, stronger effect = lower value 0.98 | locus YMR125W, strain sto1, stronger effect = lower value 0.995 | locus YMR129W, stronger effect = lower value 0.997 | locus YMR205C, strain PFK2, stronger effect = lower value 0.997 | locus YMR223W, strain ubp8, stronger effect = lower value 0.994 | locus YMR231W, strain pep5, stronger effect = lower value 0.998 | locus YMR263W, strain SAP30, stronger effect = lower value 0.982 | locus YMR307W, strain GAS1, stronger effect = lower value 1.27 | locus YNL067W, strain RPL9B, stronger effect = lower value 0.974 | locus YNL071W, strain lat1, stronger effect = lower value 1.02 | locus YNL183C, strain NPR1, stronger effect = lower value 0.963 | locus YNL209W, strain ssb2, stronger effect = lower value 1 | locus YNL233W, strain BNI4, stronger effect = lower value 0.99 | locus YNL248C, strain rpa49, stronger effect = lower value 1.01 | locus YNL250W, strain rad50, stronger effect = lower value 0.959 | locus YNL271C, strain bni1, stronger effect = lower value 0.983 | locus YNL298W, strain CLA4, stronger effect = lower value 0.98 | locus YNL307C, strain MCK1, stronger effect = lower value 0.982 | locus YNL322C, strain KRE1 (second series), stronger effect = lower value 0.986 | locus YNL322C, strain KRE1, stronger effect = lower value 1 | locus YNR049C, strain mso1, stronger effect = lower value 1.01 | locus YNR052C, strain pop2, stronger effect = lower value 0.981 | locus YOL012C, strain htz1 0.809 | locus YOL147C, strain pex11, stronger effect = lower value 0.98 | locus YOR001W, strain rrp6, stronger effect = lower value 1.01 | locus YOR061W, strain CKA2, stronger effect = lower value 1 | locus YOR069W, strain VPS5, stronger effect = lower value 0.981 | locus YOR070C, strain gyp1, stronger effect = lower value 1.01 | locus YOR080W, strain dia2, stronger effect = lower value 1.01 | locus YOR083W, strain WHI5, stronger effect = lower value 1 | locus YOR106W, strain vam3, stronger effect = lower value 1.02 | locus YOR136W, strain idh2, stronger effect = lower value 0.983 | locus YOR144C, strain elg1, stronger effect = lower value 0.979 | locus YOR184W, strain ser1, stronger effect = lower value 0.996 | locus YOR231W, strain MKK1, stronger effect = lower value 1 | locus YOR265W, strain rbl2, stronger effect = lower value 0.999 | locus YOR270C, strain vph1, stronger effect = lower value 1.04 | locus YOR290C, strain snf2, stronger effect = lower value 1 | locus YOR316C, strain cot1, stronger effect = lower value 0.959 | locus YPL051W, strain arl3, stronger effect = lower value 0.997 | locus YPL055C, strain LGE1, stronger effect = lower value 1.02 | locus YPL078C, strain atp4, stronger effect = lower value 0.991 | locus YPL106C, strain sse1, stronger effect = lower value 0.995 | locus YPL240C, strain hsp82, stronger effect = lower value 1.01 | locus YPL241C, strain CIN2, stronger effect = lower value 0.989 | locus YPL256C, strain CLN2, stronger effect = lower value 0.983 | locus YPR119W, strain clb2, stronger effect = lower value 0.985 | locus YPR141C, strain kar3, stronger effect = lower value 0.962 | locus YPR163C, strain tif3, stronger effect = lower value 0.954 | locus YPR167C, strain met16, stronger effect = lower value 0.989 | strain wtn01, stronger effect = lower value 0.986
